# ChEMBL document CHEMBL3988442, “University of Dundee, Small-Polar-MMV Screening Library” (2021)
# The whole screen tested about 53,000 compounds, of which about 900 (1.7%) showed an effect of 50% or more. The list comes from a sample in which strong results are over-represented; it also holds similar structures and randomly drawn compounds.
# System: Mycobacterium tuberculosis
# Test: Cornell - Phenotypic assay to identify agents that inhibit growth of Mycobacterium tuberculosis
# Assay type: functional
# Set-up: scale not given: direction of the effect not stated beside the values
# Conditions: 10 mM as filed; unlikely as a test dose
row,Structure (SMILES),Percent Effect [%]
1,O=S(=O)(NC1CCC2(CC1)OCCO2)c1ccccc1Br,9.266
2,CSc1cccc(CNC(=O)[C@H]2CNC[C@@H](C(=O)N3CCOCC3)C2)c1,-25.42
3,O=C1NCC(C(=O)Nc2ncc(Cc3ccccc3)s2)N1 (centres undefined),-21.97
4,Cn1nc(CN2CCCN(C3CCCC3)CC2)c2c(Cl)cccc21,60.03
5,Cn1c(NC(=O)CNC(=O)C2CC2)nc2cc(Cl)ccc21,-3.36
6,Cc1cnc(C(=O)N2CCC3(CCN3Cc3ccc(F)cc3)C2)cn1.O=C(O)C(F)(F)F (centres undefined),-0.7224
7,O=C(c1ccc[nH]1)N1CCOCC12CCCC2,-33.44
8,CCCc1nc(N2CCCCC2)c2c(n1)c(C)nn2CC,-11.73
9,Cc1ccc(Oc2cc(F)ccc2O[C@@H]2CCC[C@@H](N)[C@H]2O)cc1,30.66
10,Cn1nccc1-c1ccc2nc(C3CCN(CC4CC4)CC3)nn2c1.O=C(O)C(F)(F)F.O=C(O)C(F)(F)F,-10.01
11,CCOc1ccccc1CCC(=O)Nc1c(C)nn(C)c1C,-20.08
12,COCC(=O)N1Cc2nc3c(C)c(-c4cccs4)nn3c(O)c2C1,3.993
13,O=C(O)CN1CCOCC(Cc2ccc(Cl)cc2)C1 (centres undefined),-49.54
14,CN1CCN(C(=O)CCn2nnc3ccccc32)CC(C(N)=O)C1 (centres undefined),53.1
15,Cc1nc(C)c(C(C)NCc2c(C(C)C)nn(C)c2N(C)C)s1 (centres undefined),21.22
16,O=C(CC1=CSC2=NCCCN12)N1CCCCCC1c1ccco1 (centres undefined),-8.894
17,COc1ccc(CNC(Cc2ccsc2)c2ccc(C)cn2)cc1OC.Cl (centres undefined),26.36
18,COCc1noc(CN2C[C@H](NS(C)(=O)=O)[C@@H](C3CC3)C2)n1,15.5
19,Cc1ccccc1CN1CCOC(c2nccc(CN(C)C)n2)C1 (centres undefined),-48.65
20,CN(C)C(=O)C1CN(Cc2ccc(C#N)cc2F)c2ccccc2O1 (centres undefined),104.6
21,CNC(=O)c1cccc(CC2COCCN(Cc3ccc(C)o3)C2)n1 (centres undefined),0.6767
22,C[C@H](NC(=O)N1CCN(c2ccc(Cl)cc2)CC1)C(=O)N1CCSCC1,11.26
23,CCOc1ccc(NC(=O)c2[nH]c(C)cc2C)cc1CO,102.6
24,CN1CCCC(c2ccc(N3CCOCC3)cn2)C1.Cl (centres undefined),35.11
25,Cc1cc(-c2cnc(NC3CCCC3)nc2-c2ccc(C)o2)on1,92.52
26,CNc1cc(CCNC(=O)CC(C)C)nc(-c2ccccn2)n1,53.37

row,Structure (SMILES),Percent Effect [%]
1,Cc1nc(CN2CCCN(Cc3nc4c(F)cccc4[nH]3)CC2)no1,-62.54
2,CCc1cc(NC2CCOCC2)n2nc(C)c(C)c2n1,14.02
3,CCC1CCCCN1C(=O)Cn1nc(-c2ccc(C)o2)cc(N)c1=O (centres undefined),-6.265
4,Fc1cccc(CN2CCC[C@H](Cn3nnc(-c4ccccn4)n3)C2)c1,14.75
5,Cc1ccc(NC(=O)c2coc(C)n2)c(C)c1,2.34
6,CCCn1ncc(-c2ccnc(NC3CCCc4ccccc43)n2)c1C (centres undefined),50.48
7,CCc1ccc(S(=O)(=O)Nc2c(C)cccc2C(=O)O)s1,52.73
8,Cc1ccc(CN2CC[C@H]3C[C@H](c4nc(C5CC5)cs4)O[C@@H]3C2)o1,67.24
9,COc1c(C)cnc(CN(C)C(=O)c2cccc(NC(N)=O)c2)c1C,25.72
10,CNc1oc(-c2ccc(OC)c(S(=O)(=O)N3CCCC3)c2)nc1C#N,17.45
11,Cc1nn(C)c(C)c1C(=O)NCc1cc(N(C)C)nc2ccccc12,-29.39
12,Cc1cccc(C(=O)NCCNS(=O)(=O)c2cccs2)c1C,27.49
13,CNc1cc(CCNC(=O)c2cccnc2)nc(-c2ccncc2)n1,-1.38
14,CCC1CCCN(S(=O)(=O)c2cnc3onc(C)c3c2)C1 (centres undefined),54.72
15,CNc1[nH]nc(N)c1C(=O)Nc1ccc(OC)cc1,-4.193
16,Cc1cnc(CN(C)C2CCN(Cc3sc(C)nc3C)C2)o1 (centres undefined),-24.44
17,COc1ccccc1Oc1cncc(C2CCCN(C)C2)n1 (centres undefined),10.25
18,CC(C)c1cc(C(=O)N2CCN(c3ccncc3)CC2)n(C)n1,12.8
19,Cl.Cn1ccnc1CNC(=O)c1ccnc(C2CCNCC2)c1,-5.824
20,Cc1cc(OCC(=O)NC(C)c2ccc(N3CCOCC3)cc2)no1 (centres undefined),4.093
21,Cc1ccc(-c2cccc(N3CCC(NC4CCOCC4)CC3)c2)cc1,33.16
22,c1cnc(CC2COCCN(C3CCCCC3)C2)cn1 (centres undefined),63.08
23,Cc1ccc(CN2CC[C@H]3C[C@@H](c4nc(C5CC5)cs4)O[C@@H]3C2)o1,40.45
24,CCn1c(C)cc(C(=O)N2CCC(Nc3cccnn3)CC2)c1C,7.118
25,O=C(NCc1cccnc1)C1=NN(c2ccccc2)C(=O)CN1,-12.05
26,Cc1noc(C)c1-c1cccc(C2CCN(S(=O)(=O)N(C)C)CC2)n1,42.71

row,Structure (SMILES),Percent Effect [%]
1,CC(C)c1nn(C)c(N(C)C)c1CNC1CCCCNC1=O (centres undefined),91.87
2,CN(C)CCCNCCC(Cc1ccccc1)C1CCOC(C)(C)C1.O=C(O)C(=O)O (centres undefined),18.5
3,O=C(CNc1cc(-n2cnnn2)ccc1F)NCc1ccccc1,76.98
4,CCOc1cccc2c1OCC(C(=O)NS(=O)(=O)c1ccc(Cl)s1)=C2,9.699
5,COCCC(C)NC(=O)c1cc(Br)c2c(c1)OCCO2 (centres undefined),13.03
6,O=C(Cc1cccnc1)N1CCCC(n2cncn2)C1 (centres undefined),-17.88
7,Cn1cccc1CN(C(=O)CC(CC(=O)O)c1cccs1)C1CC1 (centres undefined),104.7
8,Br.Cc1cccc(N(CC(=O)c2ccccc2)C2=NCCCCC2)c1,13.79
9,CC(C)c1ncncc1C(=O)N1CCN(Cc2ccsc2)CC1,5.12
10,Cc1cc(-c2cnc(NC3CCCC3)nc2-c2ccoc2)on1,81.21
11,CC(C)c1nnc(NC(=O)N(C)Cc2ccncc2)s1,-15.27
12,CS(=O)(=O)N1CCOCC12CCN(Cc1ccc(F)cc1)CC2.O=C(O)C(F)(F)F,10.73
13,CS(=O)(=O)N1CCCC(c2cccc(-c3ccccc3F)n2)C1 (centres undefined),29.33
14,COc1cc2c(cc1CN1CCC3(CCCN(C)C3=O)C1)OCCO2 (centres undefined),14.22
15,Cl.O=C(CCn1c(C(F)(F)F)cc2cccnc21)N1CCCC1,-14.31
16,CCC(=O)N1CCCCC1c1nc(O)c2c(n1)CN(S(=O)(=O)CC)CC2 (centres undefined),9.253
17,CC(=O)N1CCC(Cc2cccc(-c3ccnn3C)n2)CC1,35.75
18,Cc1noc(CN(Cc2ccc3c(c2)OCO3)C2CCCC2)n1,4.979
19,O=C(c1cccc(-n2cnnc2)c1)N1C[C@@H](O)[C@H](N2CCOCC2)C1,40.33
20,COCC1CN(Cc2ccc(F)cc2)Cc2nn(C)cc21.O=C(O)C(F)(F)F (centres undefined),21.43
21,CCn1nc(C)c2c1cnn2CC(=O)N1CCN(C)CC1,13.07
22,N[C@H]1CC[C@@H](n2cc(C(=O)NC3CCc4ccccc4C3)nn2)CC1 (some centres undefined),43.67
23,CCOCC(=O)N1C[C@@H]2CC[C@H](Oc3ccccc3)[C@@H]2C1,-14.06
24,CSCc1cccc(NC(=O)N2CCC(N3CC=CC3)C2)c1 (centres undefined),-39.08
25,NCCc1cccc(CN2CCN(c3cccc(Cl)c3)C(=O)C2)c1,12.48
26,Cc1cc(C(=O)N2C[C@@H]3OCCN(CCN4CCCC4)[C@@H]3C2)c(C)o1.O=C(O)C(F)(F)F,-34.44

row,Structure (SMILES),Percent Effect [%]
1,O=C(O)C1CCCN1c1nc(-c2ccc(Cl)c(Cl)c2)cc(C(F)(F)F)n1 (centres undefined),67.65
2,CC(=O)NCCNc1nc(-c2ccccn2)nc2c1c(C)nn2C,12.46
3,Cc1noc(C2(C)CCN(C(=O)C(C)C)CC2)n1,-18.49
4,Cc1c(C(=O)N(C)CC(F)(F)F)nnn1-c1ccc(F)cc1,26.05
5,Cn1nccc1-c1cccc(CC2CCN(S(C)(=O)=O)C2)n1 (centres undefined),50.09
6,COc1ccccc1CNC(=O)CN(C)C(C)c1ccncn1 (centres undefined),1.408
7,Cc1nnc(N2CCCC3(CN(Cc4nccn4C)CCO3)C2)o1 (centres undefined),-3.973
8,O=C(c1sccc1-n1cnnn1)N1CCC(Cc2ccccc2)CC1,28.81
9,COC(=O)c1sccc1S(=O)(=O)N1CCC(Oc2ncccc2Cl)CC1,63.53
10,CC1Cc2ccccc2N1Cc1occc1C(=O)NCC(=O)N(C)C (centres undefined),0.4209
11,CN1CCOC(C)(C(=O)Nc2nccs2)C1 (centres undefined),-67.22
12,O=C(NCCc1coc(-c2ccc(F)cc2)n1)NC1CC1,9.97
13,CC(C(=O)N1CCOCC1)N1CCN(Cc2nccn2C)CC1 (centres undefined),-9.72
14,N#Cc1ccc(N2CCC3(CC2)CC(OCc2cccnc2)CO3)cc1.O=C(O)C(F)(F)F (centres undefined),25.8
15,Cc1ccccc1C(C(=O)NCCSC(C)C)N(C)C (centres undefined),29.49
16,O=C(NCCc1cccc(Cl)c1)C1CCOCC1,10.9
17,COc1ccccc1CC(=O)NC(C)c1nc2cccnc2n1C(C)C (centres undefined),-9.677
18,O=C1NCc2ccc(NC(=O)C3CCCN3c3nccs3)cc21 (centres undefined),10.34
19,Cc1ccccc1CC1(CO)CCCN(c2ncnc3sccc23)C1 (centres undefined),79.2
20,Cc1nccn1-c1ccc(C(=O)NCC(F)(F)F)nn1,18.88
21,CCS(=O)(=O)N1CCC2(CC1)CN(c1cccnc1)C(=O)CO2.O=C(O)C(F)(F)F,-1.862
22,c1cncc(CN2CCCCC2c2ccc(Nc3cnccn3)nc2)c1 (centres undefined),29.23
23,CCc1cnc(N2CC[C@H]3[C@@H]2CCC(=O)N3c2ccccc2)nc1.O=C(O)C(F)(F)F,-28.43
24,c1ccc(-c2cccc(N3CCC(NCCc4cscn4)CC3)c2)cc1,93.63
25,Cc1ccc2[nH]c(C3CCN(CC(N)=O)CC3)nc2c1,-20.2
26,CC(C)(C)NC(=O)N1CCCn2nc(C(=O)Nc3ccccc3)cc2C1,16.42
